{"source": "PubChem BioAssay (NCATS)", "note": "Results filed as inconclusive are left out. Where a call stands in place of a potency, no number is given. Values without a mark were called inactive. Activity calls are given as the source filed them. Calls follow the shape of the dose curve; as a rule, active = well fitted inhibition curve with a large enough effect; inconclusive = small, poorly fitted or top-dose-only effect; inactive = no such curve, though single readings can be large or run the other way. Potency is read from the fitted curve at half-maximal effect.", "data": [{"assay": "Primary qHTS for inhibitors of nuclear receptor binding SET domain protein 2 (NSD2) in an RCH-ACV wild type WT cells (2C) (AID 1645877); also: nearly all actives have a fitted effect of over 70% in size", "details": "RCH-ACV NSD2 WT (2C) viability, CellTiter-Glo, 72 h; series mostly up to 44.9 µM", "values": [{"compound": "CCCOC(=O)c1ccccc1", "Potency": "inactive"}, {"compound": "CN(C)CCCO[C@@H]1[C@H]2OC(C)(C)O[C@H]2O[C@@H]1C(O)CO", "note": "(stereo partly drawn)", "Potency": "inactive"}, {"compound": "COc1ccccc1O", "Potency": "39 µM (active)"}, {"compound": "CC12CCC(CC1)C(C)(C)O2", "Potency": "inactive"}, {"compound": "O=C(O)CC(O)C(=O)O", "note": "(stereo not drawn)", "Potency": "inactive"}, {"compound": "CC1(C)OC(=O)NC1=O", "Potency": "inactive"}, {"compound": "CC[C@@]1(c2ccccc2)NC(=O)N(C)C1=O", "Potency": "inactive"}, {"compound": "O=Cc1ccccc1C=O", "Potency": "inactive"}, {"compound": "Oc1ccc(C(O)CNCCCCCCNCC(O)c2ccc(O)c(O)c2)cc1O", "note": "(stereo not drawn)", "Potency": "inactive"}, {"compound": "CC/C=C(\\C(=O)N[C@@H]1C(=O)N2C(C(=O)OCOC(=O)C(C)(C)C)=C(COC(N)=O)CS[C@H]12)c1csc(N)n1", "Potency": "inactive"}, {"compound": "N[C@@H](CSCCCO)C(=O)O", "Potency": "inactive"}, {"compound": "CCOC(=O)[C@H](CCc1ccccc1)N[C@@H](C)C(=O)N1C(=O)N(C)C[C@H]1C(=O)O", "Potency": "inactive"}, {"compound": "CCCCN(CCCC)CCCOC(=O)c1ccc(N)cc1", "Potency": "inactive"}, {"compound": "CCOc1ccc2ccccc2c1C(=O)N[C@@H]1C(=O)N2[C@@H]1SC(C)(C)[C@@H]2C(=O)O", "Potency": "inactive"}, {"compound": "CN1CCOC(c2ccccc2)c2ccccc2C1", "note": "(stereo not drawn)", "Potency": "inactive"}, {"compound": "C[C@@H]1CCN(C(=O)[C@H](CCCN=C(N)N)NS(=O)(=O)c2cccc3c2NC[C@H](C)C3)[C@@H](C(=O)O)C1", "Potency": "inactive"}, {"compound": "COc1cc(C(=O)N2CCOCC2)cc(OC)c1OC", "Potency": "inactive"}, {"compound": "O=C1OC(OC(=O)c2cccnc2Nc2cccc(C(F)(F)F)c2)c2ccccc21", "note": "(stereo not drawn)", "Potency": "inactive"}, {"compound": "O=C(O)COc1nn(Cc2ccccc2)c2ccccc12", "Potency": "inactive"}, {"compound": "NCC(=O)CCC(=O)O", "Potency": "inactive"}, {"compound": "CC1=C(C/C=C(\\C)CCC[C@H](C)CCC[C@H](C)CCCC(C)C)C(=O)c2ccccc2C1=O", "Potency": "inactive"}, {"compound": "Oc1cn2c(n1)Nc1ccc(Cl)c(Cl)c1C2", "Potency": "inactive"}, {"compound": "CC(O)CN(CCN(CC(C)O)CC(C)O)CC(C)O", "note": "(stereo not drawn)", "Potency": "inactive"}, {"compound": "COc1ccc2cc1Oc1cc3c(cc1OC)CC[N+](C)(C)[C@H]3Cc1ccc(cc1)Oc1c(OC)c(OC)cc3c1[C@@H](C2)[N+](C)(C)CC3", "Potency": "inactive"}, {"compound": "CC(=O)Oc1c(C)c(C)c2c(c1C)CC[C@@](C)(CCC[C@H](C)CCC[C@H](C)CCCC(C)C)O2", "Potency": "inactive"}, {"compound": "N[C@@H](CSSC[C@H](N)C(=O)O)C(=O)O", "activity change, negative = cell killing": "2.98% [at 0.588 µM]"}, {"compound": "N[C@H](C(=O)O)c1ccc(O)cc1", "Potency": "inactive"}, {"compound": "O=S(=O)(O)NC1CCCCC1", "Potency": "inactive"}, {"compound": "Cc1cccc(C)c1NC(=O)CN(CC(=O)O)CC(=O)O", "Potency": "inactive"}, {"compound": "CCC(=O)Nc1ccc(O)cc1", "Potency": "inactive"}, {"compound": "CC1CC(OC(=O)C(O)c2ccccc2)CC(C)(C)N1C", "note": "(stereo not drawn)", "Potency": "inactive"}, {"compound": "CC(C)(C)C(=O)NCCCC(=O)O", "Potency": "inactive"}, {"compound": "CC1(C)CO[C@@H](CC(=O)O)CN1", "Potency": "inactive"}]}]}
